# Assay results from the supplement of paper PMC10849652.
# Of roughly 8,800 targets only a part is listed; those with a hit were picked by preference. About 0.5% of all pairs of compound and target were hits.
# Tests used:
# Experiment in all cases: log2 fold change, soluble protein after heating vs DMSO (PISA); higher = thermal stabilisation; K562 lysate, 10 uM; active = over 0.2 and 3.5 SD of the protein, either way, in both replicates (recomputed)
# nilotinib = compound: Cc1cn(-c2cc(NC(=O)c3ccc(C)c(Nc4nccc(-c5cccnc5)n4)c3)cc(C(F)(F)F)c2)cn1 [nilotinib]
# Outline: (§1)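 To prepare the extract, K562 pellets were dounce-homogenised in PBS pH 7.4 with 1 mM MgCl2, giving crude material at 1 mg/mL protein. This was treated with 10 μM compound for 30 min, then heated in aliquots for 3 min over 48°C-58°C before pooling and addition of NP-40 to 0.5% at 4°C. Centrifugation at 21,000xg for 90 min left soluble protein in the supernatant, which TMTpro 16plex LC-MS/MS quantified with equalised channel sums. Results are log-two fold changes in thermal stability compared with solvent controls, from duplicates.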
# [1] = compound: Cc1nc(Nc2n[nH]c3c2CN(C(=O)N[C@H](CN(C)C)c2ccccc2)C3(C)C)c2sccc2n1
# Outline: as §1
# dasatinib = compound: Cc1nc(Nc2ncc(C(=O)Nc3c(C)cccc3Cl)s2)cc(N2CCN(CCO)CC2)n1 [dasatinib]
# Outline: as §1
# [2] = compound: Cc1ncc(-c2ccnc(Nc3ccc(S(C)(=O)=O)cc3)n2)n1C(C)C
# Outline: as §1
# [3] = compound: Cn1cc(-c2ccc3c(c2)CCN3C(=O)Cc2cccc(C(F)(F)F)c2)c2c(N)ncnc21
# Outline: as §1
# quisinostat = compound: Cn1cc(CNCC2CCN(c3ncc(C(=O)NO)cn3)CC2)c2ccccc21 [quisinostat]
# Outline: as §1
# tipifarnib = compound: Cn1cncc1[C@@](N)(c1ccc(Cl)cc1)c1ccc2c(c1)c(-c1cccc(Cl)c1)cc(=O)n2C [tipifarnib]
# Outline: as §1
# [4] = compound: NC(=O)Nc1cc(-c2cccc(F)c2)sc1C(=O)N[C@H]1CCCNC1
# Outline: as §1
# [5] = compound: NC(=O)c1cnc(N[C@@H]2CCCC[C@@H]2N)nc1Nc1cccc(-n2nccn2)c1
# Outline: as §1
# [6] = compound: NC1(c2ccc(-c3nc4ccn5c(=O)[nH]nc5c4cc3-c3ccccc3)cc2)CCC1
# Outline: as §1
# UniProt O00148, sequence (O00148 whole entry, looked up): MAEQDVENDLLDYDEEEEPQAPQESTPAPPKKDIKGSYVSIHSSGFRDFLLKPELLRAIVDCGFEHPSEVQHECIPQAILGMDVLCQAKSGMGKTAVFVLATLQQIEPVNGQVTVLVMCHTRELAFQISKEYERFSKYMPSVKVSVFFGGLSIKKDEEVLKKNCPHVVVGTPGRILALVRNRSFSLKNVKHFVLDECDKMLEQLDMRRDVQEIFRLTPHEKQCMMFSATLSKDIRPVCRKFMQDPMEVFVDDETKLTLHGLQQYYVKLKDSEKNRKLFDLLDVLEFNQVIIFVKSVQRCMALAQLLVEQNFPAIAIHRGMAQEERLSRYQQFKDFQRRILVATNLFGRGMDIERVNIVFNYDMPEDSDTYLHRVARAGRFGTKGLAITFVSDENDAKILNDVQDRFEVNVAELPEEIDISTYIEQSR
# UniProt Q99715, sequence (Q99715 whole entry, looked up): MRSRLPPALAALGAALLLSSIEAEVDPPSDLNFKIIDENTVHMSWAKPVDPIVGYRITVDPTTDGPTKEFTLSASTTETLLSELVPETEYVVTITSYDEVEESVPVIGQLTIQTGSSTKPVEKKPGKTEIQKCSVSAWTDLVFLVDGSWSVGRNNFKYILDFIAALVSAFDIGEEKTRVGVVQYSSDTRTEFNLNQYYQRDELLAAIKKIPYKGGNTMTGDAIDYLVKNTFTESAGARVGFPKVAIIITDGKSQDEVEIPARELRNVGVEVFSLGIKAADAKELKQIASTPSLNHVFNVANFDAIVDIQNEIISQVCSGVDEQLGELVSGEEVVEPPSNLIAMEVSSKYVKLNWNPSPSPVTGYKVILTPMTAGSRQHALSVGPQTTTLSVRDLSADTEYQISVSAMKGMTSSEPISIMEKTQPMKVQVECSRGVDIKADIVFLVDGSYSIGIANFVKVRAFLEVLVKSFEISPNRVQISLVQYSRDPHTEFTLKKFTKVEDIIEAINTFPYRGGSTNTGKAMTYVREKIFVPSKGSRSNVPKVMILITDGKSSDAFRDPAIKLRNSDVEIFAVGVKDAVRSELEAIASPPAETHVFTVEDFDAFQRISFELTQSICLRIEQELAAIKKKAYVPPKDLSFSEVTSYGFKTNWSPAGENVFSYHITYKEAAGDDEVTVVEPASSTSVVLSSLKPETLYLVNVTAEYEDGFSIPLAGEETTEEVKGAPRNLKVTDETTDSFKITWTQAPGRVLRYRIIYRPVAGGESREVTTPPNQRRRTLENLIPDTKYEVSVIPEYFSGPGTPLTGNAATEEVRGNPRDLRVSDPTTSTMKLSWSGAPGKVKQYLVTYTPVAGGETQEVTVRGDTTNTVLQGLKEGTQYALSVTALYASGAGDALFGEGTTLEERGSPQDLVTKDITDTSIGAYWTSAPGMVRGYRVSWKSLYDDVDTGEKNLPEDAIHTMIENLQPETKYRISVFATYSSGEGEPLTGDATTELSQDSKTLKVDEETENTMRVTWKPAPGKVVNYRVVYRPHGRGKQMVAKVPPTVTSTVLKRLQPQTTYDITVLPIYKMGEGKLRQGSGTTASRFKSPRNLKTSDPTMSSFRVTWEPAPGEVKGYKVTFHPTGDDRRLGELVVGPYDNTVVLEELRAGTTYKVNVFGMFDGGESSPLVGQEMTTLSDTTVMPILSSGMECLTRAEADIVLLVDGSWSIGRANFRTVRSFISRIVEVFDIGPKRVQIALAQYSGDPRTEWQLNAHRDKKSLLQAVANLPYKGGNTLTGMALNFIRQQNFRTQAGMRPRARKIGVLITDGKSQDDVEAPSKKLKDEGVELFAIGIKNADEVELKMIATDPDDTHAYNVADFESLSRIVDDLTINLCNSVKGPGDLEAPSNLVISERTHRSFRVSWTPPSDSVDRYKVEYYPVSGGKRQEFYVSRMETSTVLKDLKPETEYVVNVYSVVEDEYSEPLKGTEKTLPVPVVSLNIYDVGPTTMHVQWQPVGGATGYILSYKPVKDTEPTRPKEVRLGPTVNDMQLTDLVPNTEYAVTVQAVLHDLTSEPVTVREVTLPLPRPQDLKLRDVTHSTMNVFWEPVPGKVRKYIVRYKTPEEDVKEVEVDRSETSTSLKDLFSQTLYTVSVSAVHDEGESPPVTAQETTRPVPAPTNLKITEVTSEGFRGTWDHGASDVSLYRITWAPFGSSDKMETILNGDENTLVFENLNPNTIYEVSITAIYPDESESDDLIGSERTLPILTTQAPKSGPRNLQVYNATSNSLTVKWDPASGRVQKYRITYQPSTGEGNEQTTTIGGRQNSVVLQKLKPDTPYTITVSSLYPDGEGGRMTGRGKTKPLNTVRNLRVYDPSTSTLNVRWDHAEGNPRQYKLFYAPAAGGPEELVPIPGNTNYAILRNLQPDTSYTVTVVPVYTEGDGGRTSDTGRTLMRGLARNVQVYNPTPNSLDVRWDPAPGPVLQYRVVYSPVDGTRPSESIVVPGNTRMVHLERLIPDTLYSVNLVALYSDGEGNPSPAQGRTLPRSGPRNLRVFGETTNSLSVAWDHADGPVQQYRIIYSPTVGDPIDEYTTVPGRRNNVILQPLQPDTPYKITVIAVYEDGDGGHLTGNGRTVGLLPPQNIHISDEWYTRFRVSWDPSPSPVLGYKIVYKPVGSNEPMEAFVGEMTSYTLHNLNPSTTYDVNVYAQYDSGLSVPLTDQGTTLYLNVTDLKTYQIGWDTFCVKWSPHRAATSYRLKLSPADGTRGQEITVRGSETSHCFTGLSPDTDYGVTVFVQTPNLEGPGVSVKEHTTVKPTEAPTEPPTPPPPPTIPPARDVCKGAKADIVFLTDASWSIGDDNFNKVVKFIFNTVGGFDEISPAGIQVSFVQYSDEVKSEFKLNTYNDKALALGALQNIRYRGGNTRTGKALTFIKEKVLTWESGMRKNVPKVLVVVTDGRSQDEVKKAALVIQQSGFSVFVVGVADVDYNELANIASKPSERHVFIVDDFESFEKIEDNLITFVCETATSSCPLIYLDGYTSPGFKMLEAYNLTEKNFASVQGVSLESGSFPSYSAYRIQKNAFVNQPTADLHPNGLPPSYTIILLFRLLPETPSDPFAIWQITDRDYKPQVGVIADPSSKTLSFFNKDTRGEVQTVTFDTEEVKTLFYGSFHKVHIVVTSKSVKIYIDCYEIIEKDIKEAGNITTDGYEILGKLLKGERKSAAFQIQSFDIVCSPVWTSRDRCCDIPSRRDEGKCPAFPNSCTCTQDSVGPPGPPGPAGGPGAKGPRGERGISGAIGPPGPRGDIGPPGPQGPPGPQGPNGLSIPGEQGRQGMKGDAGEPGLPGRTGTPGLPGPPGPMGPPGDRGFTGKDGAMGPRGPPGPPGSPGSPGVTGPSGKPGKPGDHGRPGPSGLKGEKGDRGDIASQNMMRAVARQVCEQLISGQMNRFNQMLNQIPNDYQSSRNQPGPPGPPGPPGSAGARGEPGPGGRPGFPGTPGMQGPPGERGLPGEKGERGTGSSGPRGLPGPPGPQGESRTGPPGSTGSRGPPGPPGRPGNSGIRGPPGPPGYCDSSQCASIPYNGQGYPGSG
# UniProt O94760, sequence (O94760 whole entry, looked up): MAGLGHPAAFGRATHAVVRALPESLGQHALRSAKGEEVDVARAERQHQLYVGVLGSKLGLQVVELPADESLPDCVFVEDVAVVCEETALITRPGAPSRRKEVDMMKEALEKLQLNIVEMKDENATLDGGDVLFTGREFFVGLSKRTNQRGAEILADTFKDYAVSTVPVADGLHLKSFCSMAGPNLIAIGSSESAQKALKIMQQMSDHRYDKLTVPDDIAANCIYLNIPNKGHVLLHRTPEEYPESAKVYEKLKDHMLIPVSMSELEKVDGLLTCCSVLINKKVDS
# UniProt Q9Y6M4, sequence (Q9Y6M4 whole entry, looked up): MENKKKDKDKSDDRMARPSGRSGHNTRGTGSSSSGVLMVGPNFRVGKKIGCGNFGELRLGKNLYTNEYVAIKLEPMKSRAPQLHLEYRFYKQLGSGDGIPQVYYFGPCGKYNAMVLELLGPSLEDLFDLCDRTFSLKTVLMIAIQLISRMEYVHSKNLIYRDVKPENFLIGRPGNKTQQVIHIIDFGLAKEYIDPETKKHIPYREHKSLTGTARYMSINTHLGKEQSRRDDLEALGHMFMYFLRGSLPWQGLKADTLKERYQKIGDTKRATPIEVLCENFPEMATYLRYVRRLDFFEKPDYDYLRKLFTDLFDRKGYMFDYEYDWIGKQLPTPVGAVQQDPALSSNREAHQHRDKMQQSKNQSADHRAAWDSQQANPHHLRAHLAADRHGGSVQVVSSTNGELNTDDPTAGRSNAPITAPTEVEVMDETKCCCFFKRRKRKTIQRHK
# UniProt G9CGD6, sequence (G9CGD6 whole entry, looked up): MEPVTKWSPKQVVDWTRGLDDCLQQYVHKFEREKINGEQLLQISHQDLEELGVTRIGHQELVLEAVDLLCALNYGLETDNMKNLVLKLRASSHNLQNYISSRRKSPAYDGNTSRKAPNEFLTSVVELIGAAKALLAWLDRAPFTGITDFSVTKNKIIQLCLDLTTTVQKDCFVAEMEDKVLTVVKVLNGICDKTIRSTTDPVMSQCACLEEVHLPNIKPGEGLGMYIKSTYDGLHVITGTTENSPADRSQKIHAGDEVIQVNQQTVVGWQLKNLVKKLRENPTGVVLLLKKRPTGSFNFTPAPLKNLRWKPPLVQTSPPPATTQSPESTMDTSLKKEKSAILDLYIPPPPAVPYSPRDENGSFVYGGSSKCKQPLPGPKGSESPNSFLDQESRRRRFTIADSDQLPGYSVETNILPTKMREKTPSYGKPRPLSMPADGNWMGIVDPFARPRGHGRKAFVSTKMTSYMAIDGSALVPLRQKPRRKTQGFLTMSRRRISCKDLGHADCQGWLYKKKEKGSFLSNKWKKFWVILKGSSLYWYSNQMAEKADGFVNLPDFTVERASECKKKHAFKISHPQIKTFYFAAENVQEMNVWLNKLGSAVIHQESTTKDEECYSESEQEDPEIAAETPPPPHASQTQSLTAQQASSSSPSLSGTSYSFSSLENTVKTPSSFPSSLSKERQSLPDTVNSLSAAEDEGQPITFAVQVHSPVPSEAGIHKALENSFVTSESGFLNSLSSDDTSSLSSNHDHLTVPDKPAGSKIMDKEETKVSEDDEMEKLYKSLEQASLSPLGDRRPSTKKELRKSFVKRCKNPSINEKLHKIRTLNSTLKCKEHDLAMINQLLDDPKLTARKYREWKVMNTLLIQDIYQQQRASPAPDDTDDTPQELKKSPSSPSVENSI
Target,log2 fold change (nilotinib),log2 fold change [1],log2 fold change (dasatinib),log2 fold change [2],log2 fold change [3],log2 fold change (quisinostat),log2 fold change (tipifarnib),log2 fold change [4],log2 fold change [5],log2 fold change [6]
CHEK2 (UniProt O96017),-0.022 (inactive),0.285 (active),0.04 (inactive),-0.007 (inactive),0.05 (inactive),-0.057 (inactive),0.023 (inactive),0.326 (active),0.013 (inactive),0.035 (inactive)
DDX39A (UniProt O00148),-0.002 (inactive),0.02 (inactive),0.001 (inactive),0.007 (inactive),0.06 (inactive),-0.018 (inactive),-0.053 (inactive),0.075 (inactive),0.036 (inactive),-0.013 (inactive)
DENND6A (UniProt Q8IWF6),0.012 (inactive),-0.009 (inactive),0.053 (inactive),0.017 (inactive),0.095 (inactive),-0.084 (inactive),-0.041 (inactive),0.018 (inactive),-0.032 (inactive),-0.011 (inactive)
CLCN3 isoform 2 (UniProt P51790),0.017 (inactive),-0.018 (inactive),-0.012 (inactive),0.006 (inactive),-0.008 (inactive),0.01 (inactive),-0.012 (inactive),0.04 (inactive),0.022 (inactive),0.024 (inactive)
DMAC2L (UniProt Q99766),-0.021 (inactive),0.001 (inactive),0.059 (inactive),-0.04 (inactive),-0.009 (inactive),0.012 (inactive),-0.017 (inactive),-0.032 (inactive),-0.006 (inactive),0.111 (inactive)
DOCK7 (UniProt Q96N67),0.005 (inactive),-0.002 (inactive),0.01 (inactive),-0.03 (inactive),0.029 (inactive),-0.039 (inactive),-0.01 (inactive),0.048 (inactive),0.036 (inactive),-0.062 (inactive)
CNOT2 (UniProt Q9NZN8),0.013 (inactive),-0.011 (inactive),-0.024 (inactive),0.009 (inactive),-0.018 (inactive),-0.026 (inactive),-0.074 (inactive),0.024 (inactive),0.02 (inactive),-0.001 (inactive)
CMSS1 (UniProt Q9BQ75),-0.025 (inactive),0.014 (inactive),-0.019 (inactive),0 (inactive),0.014 (inactive),0.023 (inactive),0.06 (inactive),0.013 (inactive),0.004 (inactive),0.031 (inactive)
CKAP2 (UniProt Q8WWK9),0.075 (inactive),0.07 (inactive),0.004 (inactive),0.036 (inactive),-0.014 (inactive),-0.098 (inactive),-0.053 (inactive),-0.015 (inactive),-0.049 (inactive),-0.023 (inactive)
"CLUH, A0A494C0R8",0.026 (inactive),0.146 (inactive),0.028 (inactive),-0.022 (inactive),0.015 (inactive),-0.165 (inactive),-0.033 (inactive),0.022 (inactive),-0.045 (inactive),0.046 (inactive)
DCUN1D4 isoform 3 (UniProt Q92564),0.023 (inactive),-0.007 (inactive),-0.062 (inactive),-0.009 (inactive),-0.046 (inactive),0.066 (inactive),0.017 (inactive),-0.019 (inactive),-0.036 (inactive),-0.043 (inactive)
CSNK1G3 (UniProt Q9Y6M4),-0.029 (inactive),0.428 (active),0.002 (inactive),0.388 (active),0.014 (inactive),-0.067 (inactive),0.001 (inactive),0.397 (active),0 (inactive),0.086 (inactive)
COX7B (UniProt P24311),0.001 (inactive),0.017 (inactive),-0.008 (inactive),0.016 (inactive),0.025 (inactive),0.047 (inactive),0.023 (inactive),-0.03 (inactive),-0.047 (inactive),0 (inactive)
CSNK2A2 (UniProt P19784),-0.031 (inactive),0.195 (inactive),-0.039 (inactive),0.254 (inactive),-0.004 (inactive),0.001 (inactive),-0.014 (inactive),0.094 (inactive),0.018 (inactive),-0.003 (inactive)
DNAH10 (UniProt Q8IVF4),0.017 (inactive),0.014 (inactive),-0.026 (inactive),-0.024 (inactive),-0.026 (inactive),-0.251 (inactive),0.025 (inactive),0.012 (inactive),-0.017 (inactive),-0.072 (inactive)
DLD (UniProt P09622),0.02 (inactive),0.001 (inactive),0.003 (inactive),0.011 (inactive),-0.022 (inactive),-0.014 (inactive),0.003 (inactive),-0.015 (inactive),-0.009 (inactive),0.005 (inactive)
DDAH1 (UniProt O94760),,,-0.244 (inactive),,0.174 (inactive),-0.013 (inactive),,-0.003 (inactive),-0.034 (inactive),-0.016 (inactive)
CUX1 isoform 2 (UniProt Q13948),,,0.001 (inactive),,0.101 (inactive),0.072 (inactive),,-0.026 (inactive),-0.073 (inactive),0.012 (inactive)
CYP4V2 (UniProt Q6ZWL3),,,-0.041 (inactive),,0.049 (inactive),0.103 (inactive),,-0.026 (inactive),-0.101 (inactive),-0.033 (inactive)
DNAH5 (UniProt Q8TE73),-0.029 (inactive),-0.036 (inactive),-0.072 (inactive),-0.013 (inactive),-0.156 (inactive),,-0.128 (inactive),,-0.073 (inactive),-0.049 (inactive)
CLASP2 (UniProt O75122),0.013 (inactive),-0.14 (inactive),,-0.061 (inactive),,-0.135 (inactive),-0.242 (inactive),-0.058 (inactive),0.205 (inactive),
CSDE1 isoform 3 (UniProt O75534),0.064 (inactive),-0.135 (inactive),,0.016 (inactive),,0.022 (inactive),-0.02 (inactive),-0.085 (inactive),-0.021 (inactive),
CPLX1 (UniProt O14810),,,1.05 (active),,-0.134 (inactive),,,,0.178 (inactive),
DNA2 (UniProt P51530),0.011 (inactive),0.007 (inactive),0.069 (inactive),0.005 (inactive),0.05 (inactive),-0.069 (inactive),-0.04 (inactive),0.043 (inactive),,0.067 (inactive)
CSNK1A1 isoform 3 (UniProt P48729),,,0.048 (inactive),,-0.183 (inactive),,,,,
CNK3/IPCEF1 isoform 2 (UniProt G9CGD6),,,-0.131 (inactive),,0.002 (inactive),,,,,0.168 (inactive)

Target,log2 fold change (nilotinib),log2 fold change [1],log2 fold change (dasatinib),log2 fold change [2],log2 fold change [3],log2 fold change (quisinostat),log2 fold change (tipifarnib),log2 fold change [4],log2 fold change [5],log2 fold change [6]
"CSNK2A1, A0A2R8Y4D6",,,,,,,,,0.085 (inactive),
CNTN4 (UniProt Q8IWV2),0.127 (inactive),-0.06 (inactive),,0.306 (inactive),,-0.561 (active),-0.006 (inactive),0.151 (inactive),0.072 (inactive),-0.024 (inactive)
COL12A1 (UniProt Q99715),,,-0.097 (inactive),,0.198 (inactive),-0.056 (inactive),,0.166 (inactive),0.827 (inactive),-0.154 (inactive)
DHX32 (UniProt Q7L7V1),-0.025 (inactive),-0.027 (inactive),,-0.044 (inactive),,-0.015 (inactive),-0.061 (inactive),0.142 (inactive),,0.108 (inactive)
DDX4 (UniProt Q9NQI0),-0.108 (inactive),0.043 (inactive),0.014 (inactive),-0.085 (inactive),0.076 (inactive),,0.028 (inactive),,0.062 (inactive),0.059 (inactive)
CHMP4A (UniProt H0YIN6),,,0.294 (inactive),,-0.06 (inactive),-0.502 (inactive),,0.041 (inactive),0.066 (inactive),
CSAD isoform 3 (UniProt Q9Y600),,,,,,-0.035 (inactive),,-0.001 (inactive),,-0.153 (inactive)
CNOT4 isoform 9 (UniProt O95628),,,-0.062 (inactive),,-0.052 (inactive),0.17 (inactive),,-0.058 (inactive),0.081 (inactive),-0.024 (inactive)
DIAPH1 (UniProt H9KV28),-0.027 (inactive),-0.122 (inactive),,0.053 (inactive),,-0.093 (inactive),-0.051 (inactive),-0.001 (inactive),0.05 (inactive),0.111 (inactive)
DALRD3 (UniProt Q5D0E6),,,,,,,,,-0.03 (inactive),0.207 (inactive)
DLGAP5 isoform 3 (UniProt Q15398),,,0.017 (inactive),,0.18 (inactive),,,,,
CRLS1 (UniProt Q9UJA2),0.1 (inactive),-0.096 (inactive),,-0.143 (inactive),,-0.122 (inactive),-0.01 (inactive),0.066 (inactive),-0.018 (inactive),-0.067 (inactive)
"CLIP1, A0A3B3ITA2",,,,,,-0.169 (inactive),,0.017 (inactive),,
CSNK1G3 isoform 4 (UniProt Q9Y6M4),,,,,,,,,0.083 (inactive),
COPS9 (UniProt Q8WXC6),,,,,,,,,-0.074 (inactive),0.214 (inactive)
DPY19L3 (UniProt Q6ZPD9),,,,,,-0.103 (inactive),,0.034 (inactive),0.045 (inactive),-0.683 (active)
CLASP1 isoform 4 (UniProt Q7Z460),-0.113 (inactive),0.126 (inactive),,0.09 (inactive),,,-0.301 (inactive),,,0.111 (inactive)
CYP2S1 isoform 2 (UniProt Q96SQ9),,,0.116 (inactive),,0.093 (inactive),0.014 (inactive),,-0.135 (inactive),0.054 (inactive),-0.056 (inactive)
DAZAP1 (UniProt K7EQ02),-0.221 (inactive),0.096 (inactive),,0.119 (inactive),,,-0.039 (inactive),,,
CSRP2 (UniProt Q16527),,,,,,-0.012 (inactive),,0.068 (inactive),,
COL6A3 (UniProt P12111),0.05 (inactive),0.151 (inactive),0.032 (inactive),0.02 (inactive),-0.055 (inactive),0.123 (inactive),-0.009 (inactive),0 (inactive),,-0.155 (inactive)
CNOT2 (UniProt F8VRS8),,,,,,,,,,-0.122 (inactive)
CORO7 (UniProt P57737),-0.102 (inactive),0.136 (inactive),0.024 (inactive),-0.072 (inactive),0.119 (inactive),0.171 (inactive),-0.051 (inactive),0.088 (inactive),,0.183 (inactive)
DBF4 (UniProt Q9UBU7),0.05 (inactive),0 (inactive),0.091 (inactive),0.17 (inactive),-0.021 (inactive),0.038 (inactive),-0.146 (inactive),0.043 (inactive),,0.07 (inactive)
CNNM2 (UniProt Q9H8M5),,,-0.021 (inactive),,-0.044 (inactive),0.217 (inactive),,-0.077 (inactive),-0.001 (inactive),-0.006 (inactive)
